The record followed here is PubChem BioAssay AID624260 (Broad Institute, 2012).

SMILES strings stand for the structures. About 30 (0.07%) of roughly 44,000 compounds were called active. Inconclusive results (about 1%) are left out. Cut-off read from the data, not from the text of the source: active = inhibition above about 54% (passing the limit was not always enough); inconclusive = no clear call, values can overlap the other calls. The entries come from a sample that favours actives as a whole.

In this assay the target is Histone-lysine N-methyltransferase NSD2 (Homo sapiens) (UniProt O96028). As to the kind of experiment: inhibitors of human NSD2, primary screen, biochemical, plate reader, single point (AID 624260).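 Note: inhibitors reduce the monomethyl H3K36 fluorescence signal.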 Particulars: NSD2-SET H3K36me1 DELFIA fluorescence, at 12.5 µM, active compounds read high.
Sequence of Histone-lysine N-methyltransferase NSD2 (Homo sapiens) (O96028 whole entry, looked up): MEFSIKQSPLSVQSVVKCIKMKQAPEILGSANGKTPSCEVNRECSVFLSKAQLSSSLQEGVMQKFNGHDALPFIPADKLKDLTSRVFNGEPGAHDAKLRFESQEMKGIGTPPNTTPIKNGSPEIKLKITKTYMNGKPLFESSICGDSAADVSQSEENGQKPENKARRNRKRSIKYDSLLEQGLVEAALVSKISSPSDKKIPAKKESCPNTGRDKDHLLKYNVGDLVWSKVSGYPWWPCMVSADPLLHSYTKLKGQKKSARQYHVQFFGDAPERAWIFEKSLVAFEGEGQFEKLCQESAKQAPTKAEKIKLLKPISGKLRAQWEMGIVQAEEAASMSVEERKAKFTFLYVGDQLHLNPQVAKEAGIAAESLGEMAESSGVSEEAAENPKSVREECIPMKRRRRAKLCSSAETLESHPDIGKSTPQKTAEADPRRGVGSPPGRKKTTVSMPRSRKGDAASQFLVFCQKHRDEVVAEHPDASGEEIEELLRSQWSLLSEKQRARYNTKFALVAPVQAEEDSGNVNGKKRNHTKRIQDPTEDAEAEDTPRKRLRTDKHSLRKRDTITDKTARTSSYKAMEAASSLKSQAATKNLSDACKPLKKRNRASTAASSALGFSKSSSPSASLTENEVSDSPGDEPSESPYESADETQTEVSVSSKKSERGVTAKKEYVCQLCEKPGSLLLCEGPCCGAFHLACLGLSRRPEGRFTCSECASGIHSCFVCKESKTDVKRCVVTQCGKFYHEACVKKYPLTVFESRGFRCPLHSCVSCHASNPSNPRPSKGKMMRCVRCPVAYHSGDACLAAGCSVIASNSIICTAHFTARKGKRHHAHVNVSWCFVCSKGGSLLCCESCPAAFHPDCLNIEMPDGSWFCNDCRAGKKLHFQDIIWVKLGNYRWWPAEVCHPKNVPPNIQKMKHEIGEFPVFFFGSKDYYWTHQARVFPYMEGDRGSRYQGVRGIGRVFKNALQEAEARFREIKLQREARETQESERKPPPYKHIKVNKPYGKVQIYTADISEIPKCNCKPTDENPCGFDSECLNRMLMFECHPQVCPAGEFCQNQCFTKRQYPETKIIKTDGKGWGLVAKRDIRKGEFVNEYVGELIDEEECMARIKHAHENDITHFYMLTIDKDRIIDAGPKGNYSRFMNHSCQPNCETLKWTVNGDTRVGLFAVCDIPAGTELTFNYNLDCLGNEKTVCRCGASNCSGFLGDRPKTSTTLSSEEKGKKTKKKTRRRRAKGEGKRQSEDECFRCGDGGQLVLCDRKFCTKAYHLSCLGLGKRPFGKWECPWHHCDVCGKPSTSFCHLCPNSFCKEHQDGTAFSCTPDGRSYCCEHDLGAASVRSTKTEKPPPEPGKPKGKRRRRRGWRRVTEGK
A word on the inhibition: it is the change of the read-out against control, counted positive when it falls. On to `C[C@H]1CN([C@@H](C)CO)S(=O)(=O)c2ccc(-c3cccc(C#N)c3)cc2O[C@H]1CN(C)CC1CC1`, for which the inhibition is 18.1% (inactive).
On to `C[C@H]1CN([C@@H](C)CO)C(=O)c2cc(C3=CCCCC3)cnc2O[C@H]1CN(C)Cc1ccncc1`, for which the inhibition was 3.39% (inactive).
The result for `C/C=C/c1cnc2c(c1)C(=O)N([C@@H](C)CO)C[C@@H](C)[C@H](CN(C)Cc1cncnc1)O2` reads 2.06% (inactive).
The result for `C[C@H]1CN([C@@H](C)CO)C(=O)c2cc(-c3cccc(F)c3)cnc2O[C@@H]1CN(C)C(=O)c1ccccn1` reads 3.24% (inactive); that for `C[C@H](CO)N1C[C@H](C)[C@@H](CN(C)S(=O)(=O)c2ccccc2)Oc2ncc(-c3ccncc3)cc2C1=O`, 4.23% (inactive).
In the case of `C/C=C/c1ccc2c(c1)O[C@@H](CN(C)C(=O)Cc1ccccc1)[C@H](C)CN([C@@H](C)CO)S2(=O)=O` it was 5.94% (inactive); in that of `CCCNC(=O)N(C)C[C@H]1Oc2ncc(-c3cccc(C#N)c3)cc2C(=O)N([C@@H](C)CO)C[C@H]1C`, -7.82% (inactive).
For the compound `CN1CCN(C(=O)C[C@H]2C[C@H]3c4cc(NC(=O)C5CCC5)ccc4O[C@H]3[C@H](CO)O2)CC1`, the inhibition was 5.87% (inactive).
The result for `CCC(=O)N(C)C[C@@H]1Oc2cc(C#CCOC)ccc2S(=O)(=O)N([C@H](C)CO)C[C@H]1C` reads -17.7% (inactive); that for `Cc1ccc(-c2cnc3c(c2)C(=O)N([C@H](C)CO)C[C@@H](C)[C@H](CN(C)Cc2ccccc2C(=O)O)O3)cc1`, 12.9% (inactive); that for `CCC(=O)N(C)C[C@@H]1Oc2cc(C#CCOC)ccc2S(=O)(=O)N([C@@H](C)CO)C[C@@H]1C`, 4.65% (inactive).
The result for `Cc1noc(C)c1NC(=O)Nc1ccc2c(c1)C(=O)N([C@@H](C)CO)C[C@H](C)[C@@H](CN(C)Cc1ccncc1)OCCCC[C@@H](C)O2` reads -3.95% (inactive); that for `CNC[C@@H]1OCCCC[C@H](C)Oc2ccc(NS(=O)(=O)c3ccc(F)cc3)cc2C(=O)N([C@@H](C)CO)C[C@@H]1C`, -5.42% (inactive); that for `C[C@@H]1CN([C@H](C)CO)C(=O)c2cc(C3=CCCCC3)cnc2O[C@@H]1CN(C)C(=O)c1ccc2c(c1)OCO2`, -0.482% (inactive).
Turning to `COc1ccc(C#Cc2cnc3c(c2)C(=O)N([C@H](C)CO)C[C@H](C)[C@H](CN(C)C(=O)CC2CC2)O3)cc1`, the inhibition was -0.614% (inactive).
In the case of `C[C@H](CO)N1C[C@H](C)[C@@H](CN(C)S(=O)(=O)c2ccc(F)cc2)Oc2ccc(NC(=O)CCCCCC(=O)Nc3ccccc3N)cc2CC1=O`, the inhibition was -1.08% (inactive).
In the case of `CCCC#Cc1cnc2c(c1)C(=O)N([C@H](C)CO)C[C@H](C)[C@@H](CN(C)S(=O)(=O)c1ccccc1)O2` it was 8.48% (inactive).
In the case of `Cc1cc(C)c(/C=C2\C(=O)Nc3ccccc32)[nH]1` it was -2.13% (inactive); in that of `C[C@H](CO)N1C[C@H](C)[C@H](CN(C)Cc2ccncc2)Oc2cc(-c3cncnc3)ccc2S1(=O)=O`, -4.69% (inactive); in that of `O=C(C[C@@H]1C[C@H]2c3cc(NS(=O)(=O)c4ccc(F)cc4)ccc3O[C@H]2[C@H](CO)O1)NCCc1ccccc1`, 4.07% (inactive).
With `CCC(=O)N(C)C[C@H]1Oc2cc(/C=C/c3ccccc3)ccc2S(=O)(=O)N([C@H](C)CO)C[C@@H]1C`, the inhibition was 2.05% (inactive).
With `C/C=C/c1ccc2c(c1)O[C@@H](CN(C)C(=O)C1CCOCC1)[C@H](C)CN([C@H](C)CO)S2(=O)=O`, the inhibition is 12.8% (inactive).
Turning to `C[C@@H]1CN([C@H](C)CO)S(=O)(=O)c2ccc(-c3ccncc3)cc2O[C@H]1CN(C)S(=O)(=O)c1ccccc1F`, the inhibition is -2.69% (inactive).
In the case of `C[C@@H]1CN([C@@H](C)CO)C(=O)Cc2cc(NS(=O)(=O)c3ccc(Cl)cc3)ccc2O[C@H]1CN(C)Cc1ccc(C(F)(F)F)cc1` it was -12.4% (inactive); in that of `CC(C)CC#Cc1cnc2c(c1)C(=O)N([C@@H](C)CO)C[C@H](C)[C@@H](CN(C)S(=O)(=O)c1cn(C)cn1)O2`, 2.14% (inactive).
The result for `C[C@@H]1CN([C@@H](C)CO)S(=O)(=O)c2ccc(Br)cc2O[C@H]1CN(C)S(=O)(=O)c1ccccc1` reads 0.606% (inactive).
The result for `COc1ccc(-c2cnc3c(c2)C(=O)N([C@@H](C)CO)C[C@H](C)[C@H](CN(C)C(=O)Cc2cccnc2)O3)cc1` reads -0.562% (inactive); that for `Cc1ccc(-c2ccc3c(c2)O[C@H](CN(C)C(=O)Nc2ccc(C(F)(F)F)cc2)[C@@H](C)CN([C@H](C)CO)S3(=O)=O)cc1`, -7.32% (inactive); that for `C[C@H](CO)N1C[C@H](C)[C@@H](CN(C)C(=O)C2CCCCC2)Oc2cc(C3=CCCC3)ccc2S1(=O)=O`, -2.1% (inactive).
On to `C[C@H](NC(=O)C[C@@H]1CC[C@H](NC(=O)CN2CCOCC2)[C@H](CO)O1)c1ccccc1`, for which the inhibition is -3.53% (inactive).
Turning to `C[C@@H]1CCCCO[C@H](CN(C)C(=O)CCC(F)(F)F)[C@H](C)CN([C@H](C)CO)C(=O)c2cc(NC(=O)NC3CCCCC3)ccc2O1`, the inhibition was -3.86% (inactive).
On to `CCC(=O)N(C)C[C@@H]1Oc2cc(-c3ccccc3OC)ccc2S(=O)(=O)N([C@H](C)CO)C[C@H]1C`, for which the inhibition was -2.36% (inactive).
Regarding `C[C@H](CO)N1C[C@H](C)[C@H](CN(C)Cc2cccnc2)Oc2ncc(C3=CCCC3)cc2C1=O`, the inhibition was 1.28% (inactive).
The result for `Cc1ccccc1S(=O)(=O)N(C)C[C@@H]1OCc2ccccc2-c2c(n(C)c3ccccc23)C(=O)N([C@H](C)CO)C[C@H]1C` reads -9.38% (inactive); that for `C[C@@H]1CN([C@H](C)CO)S(=O)(=O)c2ccc(Br)cc2O[C@@H]1CN(C)Cc1cncnc1`, 1.53% (inactive); that for `COc1cccc(S(=O)(=O)N(C)C[C@H]2Oc3cc(C#CCN(C)C)ccc3S(=O)(=O)N([C@H](C)CO)C[C@H]2C)c1`, 1.49% (inactive).
In the case of `COc1ccccc1S(=O)(=O)N(C)C[C@H]1Oc2cc(C#CCC3CCCC3)ccc2S(=O)(=O)N([C@@H](C)CO)C[C@H]1C` it was -4.13% (inactive).
